Assay results published in PMC4336329 (PLoS ONE, 2015).
The campaign covered roughly 310,000 compounds. About 14,000 (4.5%) showed an effect of 50% or more. Effects have a minus sign here. Only a selection was taken, and strong results are over-represented in it overall.

These compounds were tested against human ether-à-go-go-related gene (hERG) potassium channel (human, UniProt Q12809) (assay: primary screen, population patch clamp on CHO cells stably expressing hERG; higher = less effect of the substance).
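Note: peak tail current of the secondary pulse compared with the same well before compound.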

human ether-à-go-go-related gene (hERG) potassium channel, sequence (Q12809 whole entry, looked up): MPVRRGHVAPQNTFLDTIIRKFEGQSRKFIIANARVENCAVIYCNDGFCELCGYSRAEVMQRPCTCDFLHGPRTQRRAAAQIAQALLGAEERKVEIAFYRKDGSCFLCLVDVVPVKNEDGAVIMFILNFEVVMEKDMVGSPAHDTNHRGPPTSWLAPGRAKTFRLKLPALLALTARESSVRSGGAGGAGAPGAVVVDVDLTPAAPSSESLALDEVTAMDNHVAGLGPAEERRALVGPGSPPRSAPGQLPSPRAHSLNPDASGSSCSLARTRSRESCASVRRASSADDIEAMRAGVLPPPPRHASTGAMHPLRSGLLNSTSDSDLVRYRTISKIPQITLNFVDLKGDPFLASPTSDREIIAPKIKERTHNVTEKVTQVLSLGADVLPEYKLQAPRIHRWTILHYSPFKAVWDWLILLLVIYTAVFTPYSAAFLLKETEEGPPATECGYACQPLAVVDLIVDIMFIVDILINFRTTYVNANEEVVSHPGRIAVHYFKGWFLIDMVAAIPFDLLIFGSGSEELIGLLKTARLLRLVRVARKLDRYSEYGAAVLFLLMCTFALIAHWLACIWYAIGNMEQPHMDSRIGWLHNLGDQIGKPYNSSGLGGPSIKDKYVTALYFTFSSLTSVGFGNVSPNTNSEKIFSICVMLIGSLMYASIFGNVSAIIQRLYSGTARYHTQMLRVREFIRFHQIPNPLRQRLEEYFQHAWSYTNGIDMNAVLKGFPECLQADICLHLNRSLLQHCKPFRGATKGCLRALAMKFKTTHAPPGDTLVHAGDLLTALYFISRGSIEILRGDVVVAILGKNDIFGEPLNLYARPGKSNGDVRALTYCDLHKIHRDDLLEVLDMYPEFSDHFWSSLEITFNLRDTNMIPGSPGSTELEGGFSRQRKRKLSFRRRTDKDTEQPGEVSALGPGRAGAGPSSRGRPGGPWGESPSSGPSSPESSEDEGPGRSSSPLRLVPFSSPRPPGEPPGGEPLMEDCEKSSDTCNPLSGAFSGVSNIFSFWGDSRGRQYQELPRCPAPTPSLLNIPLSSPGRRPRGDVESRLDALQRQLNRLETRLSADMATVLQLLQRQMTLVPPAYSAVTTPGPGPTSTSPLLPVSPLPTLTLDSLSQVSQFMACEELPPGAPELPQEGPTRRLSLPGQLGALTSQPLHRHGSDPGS

Structure (SMILES) | hERG current change (%, negative = inhibition) at 10uM
Cc1cccc(NC(=O)CSc2nc(=O)n(CCCN3CCOCC3)c3c2CCCC3)c1 | -42.4%
COc1ccc(CCN(C)C(=O)CNC(=O)Cc2cccc3ccccc23)cc1OC | -1.9%
Cc1ccc(-c2cccc(CN3CCN(C(C)C)C(CCO)C3)c2)o1 (centres unmarked) | 13.4%
COc1cc(/C=C2\SC(=O)NC2=O)ccc1Oc1ccc([N+](=O)[O-])cc1[N+](=O)[O-] | 20.2%
O=C(C1CCCN(S(=O)(=O)c2ccccc2)C1)N1CCCCC1 (centres unmarked) | 7.94%
O=C(Nc1cccc(S(=O)(=O)N2CCOCC2)c1)C(c1ccccc1)N1CCCCC1 (centres unmarked) | -37.9%
COCC(=O)Nc1nc2n(n1)C(c1ccccc1Cl)CC(c1ccc(OC)cc1)N2 (centres unmarked) | -18.6%
Cc1ccc(S(=O)(=O)N(CC(O)CN(C)C)c2ccccc2)cc1.Cl (centres unmarked) | -65.6%
CCOC(=O)C/C(C)=N\Nc1ccc([N+](=O)[O-])cc1[N+](=O)[O-] | -40.2%
Cc1ccc(NC(=O)CN(C)C(=O)Cc2ccc(Cl)c(Cl)c2)cc1 | 11.8%
O=C(CCl)NN=C(c1ccccc1)c1ccccc1 | 0.333%
O=[N+]([O-])c1ccc(-n2nncc2-c2ccccc2)cc1 | -29.4%
COc1ccc2nc(SCC(=O)NCCc3ccccc3)[nH]c2c1 | -21.6%
CCN(CC)c1ccc(CNc2ccc3c(c2)ncn3C(C)(C)C)cc1 | 1.91%
CC(C)CCNC(=O)c1ccc(NC(=O)C2=CSCCO2)cc1 | 4.36%
OC(COC(c1ccccc1)c1ccccc1)CN1CCOCC1 (centres unmarked) | -5.77%
C/C(=N\NC(=O)c1[nH]c2c([N+](=O)[O-])cc(C)cc2c1-c1ccccc1)c1cccnc1 | 6.67%
Cc1nc2nc(-c3ccccc3)cc(=O)n2[nH]1 | 11.8%
C=Cc1ccc2c(c1)OCCOCCOCCOCCOCCO2 | -71.2%
CCOC(=O)C1CCN(C(=O)COc2cc(C)c(Br)c(C)c2)CC1 | -43.2%
COc1ccc(-c2cn(Cc3cccc(OC)c3)nn2)cc1 | -0.524%
Cc1ccccc1C1c2[nH]c3ccccc3c2C[C@H]2C(=O)N(c3ccccc3C(=O)NCCCN3CCOCC3)C(=O)N12 (some centres unmarked) | -21.3%

Structure (SMILES) | hERG current change (%, negative = inhibition) at 10uM
Cc1ccc(-c2nnc(SCc3ccc(C#N)cc3)n2Cc2ccco2)cc1 | -20.6%
Cc1cccc(OCC(=O)N2CCN(Cc3ccncc3)CC2)c1.O=C(O)C(=O)O | 8.94%
CCCCCN(C(=O)CCC(=O)OCc1ccccc1Cl)c1c(N)n(CCCC)c(=O)[nH]c1=O | -49.8%
COc1ccc(CNC(=O)C(C)N2C(=O)NC(c3ccccc3)(c3ccccc3)C2=O)cc1 (centres unmarked) | -86.5%
O=C(c1ccccc1)N1CCN(C(=O)c2ccncc2)CC1 | 14.3%
Cc1[nH]c2ccccc2c1/C=N/NC(=S)NC(C)C | 12.1%
COc1ccccc1N1CCN(C(=O)c2ccc(Cn3c(=S)[nH]c4cc5c(cc4c3=O)OCO5)cc2)CC1 | 21.3%
C=CCNC(=O)c1ccc(C2SCC(=O)N2Cc2ccccc2)cc1 (centres unmarked) | 6.11%
O=C1CC(N2CCN(c3ccccn3)CC2)C(=O)N1c1ccc(Cl)cc1 (centres unmarked) | 4.46%
CCN(CC)CCNC(=O)c1sc2nc(-c3ccccc3)cn2c1C | -67.4%
COc1ccc(C(O)C(C)NC(C)C(O)c2ccc(OC)cc2)cc1 (centres unmarked) | 4.3%
O=C(c1cc(C2CC2)nc2ccccc12)N1N=C(C(F)F)CC1(O)C(F)F (centres unmarked) | -18.3%
COc1ccc(Nc2ncnc3ccc(C)cc23)cc1 | -3.17%
OC(COCc1cccs1)CN1CCN(c2ccccc2Cl)CC1 (centres unmarked) | -71%
CCc1ccc(-c2nc(C(N)=O)c3[nH]c(=O)n(-c4ccccc4OC)c3n2)cc1 | -0.102%
COc1ccc(OCc2cc(C(=O)NCC(C)Oc3cccnc3)no2)c(Cl)c1 (centres unmarked) | -52.6%
COc1cccc(N2CCN(C(c3ccccn3)c3nnnn3C(C)(C)C)CC2)c1 (centres unmarked) | 1.38%
Cc1cccc(N(Cc2ccccc2)C(=O)CSC(C)C(=O)Nc2cc(C)on2)c1 (centres unmarked) | -53%
CCOC(=O)c1cnc2c(C)cc(Cl)cc2c1N1CCN(C)CC1.Cl | -19.6%
CCN(Cc1ccccc1)C(=O)c1ccc(CS(=O)c2ccccc2C)o1 (centres unmarked) | -43.9%
Cc1cccn2c(=O)c3cc(C#N)c(=NC(=O)c4ccncc4)n(CCCOC(C)C)c3nc12 | -85.1%
COC(=O)C(NC(=O)c1ccc(Cl)cc1)(Nc1nc(C)cs1)C(F)(F)F (centres unmarked) | -8.63%
